# Assay results published in PubChem BioAssay (EPA / NIEHS).
# Inconclusive results are not listed. Where a structure was tested more than once in an assay, its records may differ in their call. Activity calls are given as the source filed them. Rule for the calls, unless noted: active = hit-call score of the fitted dose curve at least 0.9, where 1 is the maximum; inactive = score below 0.9.
# Key:
# [1] = read-out: Human Leukocyte Antigen - DR isotype (HLADR), HLA-DRA (gene 3122); experiment: BSK_3C_HLADR: BioMAP Diversity Plus: 3C Assay for Human Leukocyte Antigen - DR isotype (HLADR) Biomarker Activity (AID 2283019); conditions: primary human endothelial cells (HUVEC); actives raise or lower the signal;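 for outcome: ELISA of cell-surface HLA-DR on HUVEC 24 h after dosing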
# Procedure, shortened: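 HUVEC, 3C stimulation, 24 h post-dose; HLA-DR by ELISA; bidirectional curve fit vs DMSO baseline; gain or loss of signal scored.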
# [2] = read-out: Interleukin-8 (IL8), CXCL8 (gene 3576); experiment: BSK_3C_IL8: BioMAP Diversity Plus: 3C Assay for Interleukin-8 (IL8) Biomarker Activity (AID 2283020); conditions: primary human endothelial cells (HUVEC); actives raise or lower the signal
# Procedure, shortened: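 ELISA read-out of IL-8 from human umbilical vein endothelium, measured 24 h after chemical dosing. Activity is expressed relative to DMSO negative control, with both increases and decreases fitted.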
# [3] = read-out: Monokine induced gamma interferon (MIG), CXCL9 (gene 4283); experiment: BSK_3C_MIG: BioMAP Diversity Plus: 3C Assay for Monokine induced gamma interferon (MIG) Biomarker Activity (AID 2283021); conditions: primary human endothelial cells (HUVEC); actives raise or lower the signal
# Procedure, shortened: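 Read-out is ELISA detection of MIG on human umbilical vein endothelial cells, taken 24 h after dosing. Gain or loss of signal was scored relative to DMSO controls using bidirectional curve fitting.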
# [4] = read-out: Matrix Metallopeptidase 1 (MMP1), MMP1 (gene 4312); experiment: BSK_BE3C_MMP1: BioMAP Diversity Plus: BE3C Assay for Matrix Metallopeptidase 1 (MMP1) Biomarker Activity (AID 2283024); conditions: primary human bronchial epithelial cells; actives raise or lower the signal
# Procedure, shortened: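 Human bronchial epithelial cells (BE3C system) exposed to compound for 24 h; MMP1 then quantified by ELISA. Activity was fitted in both directions relative to DMSO.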
# [5] = BSK_3C_Vis: BioMAP Diversity Plus: 3C Assay for Morphology Visualization (AID 2283025); conditions: primary human endothelial cells (HUVEC);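 note: fitted both ways so gain or loss versus DMSO counts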;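 for AC50: light microscopy image of cell morphology used as background control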
# Procedure, shortened: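 Chemicals were added to primary human umbilical vein endothelium, cells were incubated 24 h, and morphology was then visualized by light microscopy. Gain or loss of signal was fitted bidirectionally relative to DMSO.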
# [6] = read-out: Pselectin, SELP (gene 6403); experiment: BSK_4H_Pselectin: BioMAP Diversity Plus: 4H Assay for Pselectin Biomarker Activity (AID 2283026); conditions: primary human endothelial cells (HUVEC); actives raise or lower the signal
# Procedure, shortened: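 ELISA read-out of P-selectin on human umbilical vein endothelium after 24 h of dosing. Values derive from bidirectional fitting relative to DMSO. Parallel SRB protein staining flagged overt cytotoxicity.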
# [7] = BSK_BE3C_SRB: Viability Assessment in the BioMAP Diversity Plus: BE3C Assay (AID 2283028); conditions: primary human bronchial epithelial cells
# Procedure, shortened: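 Primary human bronchial epithelium; chemical dosing, 24 h; 10% TCA fix, 0.1% SRB stain, A560; bidirectional fit vs DMSO baseline.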
# [8] = read-out: Thrombomodulin, THBD (gene 7056); experiment: BSK_3C_Thrombomodulin: BioMAP Diversity Plus: 3C Assay for Thrombomodulin Biomarker Activity (AID 2283029); conditions: primary human endothelial cells (HUVEC); actives raise or lower the signal
# Procedure, shortened: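 Read-out is ELISA of thrombomodulin on human umbilical vein endothelium 24 h after chemical dosing. Gain or loss of signal is scored relative to DMSO. Overt cytotoxicity is checked in parallel cultures by sulforhodamine B staining.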
# [9] = read-out: Urokinase-type plasminogen activator receptor (uPAR), PLAUR (gene 5329); experiment: BSK_4H_uPAR: BioMAP Diversity Plus: 4H Assay for Urokinase-type plasminogen activator receptor (uPAR) Biomarker Activity (AID 2283030); conditions: primary human endothelial cells (HUVEC); actives raise or lower the signal
# Procedure, shortened: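 HUVEC, 24 h post-dose; uPAR by ELISA; bidirectional fit vs DMSO baseline.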
# [10] = read-out: Vascular endothelial growth factor receptor 2 (Homo sapiens) (UniProt P35968); experiment: BSK_4H_VEGFRII: BioMAP Diversity Plus: 4H Assay for Vascular endothelial growth factor receptor 2 (VEGFR2) Biomarker Activity (AID 2283031); conditions: primary human endothelial cells (HUVEC); actives raise or lower the signal
# Procedure, shortened: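 HUVEC (human primary), 4H system; 24 h post-dose; VEGFRII by ELISA; bidirectional curve fit vs DMSO baseline; gain or loss of signal scored.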
# [11] = read-out: Human Leukocyte Antigen - DR isotype (HLADR), HLA-DRA (gene 3122); experiment: BSK_BE3C_HLADR: BioMAP Diversity Plus: BE3C Assay for Human Leukocyte Antigen - DR isotype (HLADR) Biomarker Activity (AID 2283032); conditions: primary human bronchial epithelial cells; actives raise or lower the signal
# Procedure, shortened: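 ELISA read-out of HLA-DR on human lung bronchial epithelial primary cells, measured 24 h post-dosing. Both increases and decreases were scored relative to DMSO vehicle.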
# [12] = read-out: Vascular cell adhesion molecule 1 (VCAM1), VCAM1 (gene 7412); experiment: BSK_4H_VCAM1: BioMAP Diversity Plus: 4H Assay for Vascular cell adhesion molecule 1 (VCAM1) Biomarker Activity (AID 2283033); conditions: primary human endothelial cells (HUVEC); actives raise or lower the signal;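 for outcome: cell-surface VCAM-1 protein measured by ELISA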
# Procedure, shortened: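 ELISA read-out of VCAM-1 on human umbilical vein endothelium 24 hours after chemical dosing; gain or loss of signal was fitted relative to DMSO, with sulforhodamine B staining of parallel cultures flagging overt cytotoxicity.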
# [13] = read-out: Interferon-gamma inducible Protein 10 (IP10), CXCL10 (gene 3627); experiment: BSK_BE3C_IP10: BioMAP Diversity Plus: BE3C Assay for Interferon-gamma inducible Protein 10 (IP10) Biomarker Activity (AID 2283034); conditions: primary human bronchial epithelial cells; actives raise or lower the signal
# Procedure, shortened: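 Chemical is dosed onto human lung bronchial epithelial primary cells, cultures are incubated 24 h, and IP-10 is then quantified by ELISA. Gain or loss of signal is fitted in both directions relative to DMSO.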
# [14] = read-out: Monokine induced gamma interferon (MIG), CXCL9 (gene 4283); experiment: BSK_BE3C_MIG: BioMAP Diversity Plus: BE3C Assay for Monokine induced gamma interferon (MIG) Biomarker Activity (AID 2283035); conditions: primary human bronchial epithelial cells; actives raise or lower the signal;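 note: MIG protein measured by ELISA in BE3C cultures after 24 h of dosing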
# Procedure, shortened: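 ELISA read-out of MIG in human lung bronchial epithelial primary cultures, 24 h post-dosing. Bidirectional curve fit vs DMSO baseline.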
# [15] = read-out: Transforming growth factor beta 1 (TGFb1), TGFB1 (gene 7040); experiment: BSK_BE3C_TGFb1: BioMAP Diversity Plus: BE3C Assay for Transforming growth factor beta 1 (TGFb1) Biomarker Activity (AID 2283036;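 note: TGF-b1 protein level measured by ELISA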); conditions: primary human bronchial epithelial cells; actives raise or lower the signal
# Procedure, shortened: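 Primary human lung bronchial epithelial cells; compound exposure 24 h; TGF-b1 by ELISA; bidirectional fit, DMSO baseline. Parallel SRB total-protein staining for cytotoxicity.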
# [16] = read-out: Plasminogen activator inhibitor-1 (PAI1), SERPINE1 (gene 5054); experiment: BSK_BE3C_PAI1: BioMAP Diversity Plus: BE3C Assay for Plasminogen activator inhibitor-1 (PAI1) Biomarker Activity (AID 2283037); conditions: primary human bronchial epithelial cells; actives raise or lower the signal
# Procedure, shortened: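 Primary human lung bronchial epithelial cells; chemical dosing; 24 h; PAI-1 measured by ELISA; bidirectional fit referenced to DMSO as negative control.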
# [17] = read-out: urokinase plasminogen activator (uPA), PLAU (gene 5328); experiment: BSK_BE3C_uPA: BioMAP Diversity Plus: BE3C Assay for urokinase plasminogen activator (uPA) Biomarker Activity (AID 2283038); conditions: primary human bronchial epithelial cells; actives raise or lower the signal;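 for outcome: uPA protein level quantified by ELISA in cell cultures; uPA read one day after compound addition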
# Procedure, shortened: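 ELISA read-out of uPA in human lung primary bronchial epithelial cultures, 24 h post-dosing. Gain or loss of signal fitted bidirectionally relative to DMSO baseline; cytotoxicity checked in parallel cultures via SRB total protein stain.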
# [18] = target: human Vitamin D Receptor (VDR), VDR (gene 7421) (UniProt P11473); experiment: ATG_VDR_TRANS: Attagene TRANS-FACTORIAL HepG2 Assay for human Vitamin D Receptor (VDR) (AID 2283022; active = hit-call score of the fitted dose curve at least 0.9, where 1 is the maximum)
# Procedure, shortened: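 RT-PCR/capillary electrophoresis read-out of reporter mRNA induction in transiently transfected HepG2; 24 h dosing; chimeric NR-Gal4 (TRANS format); gain-of-signal fit against DMSO baseline.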
# Chain of human Vitamin D Receptor (VDR), VDR (gene 7421) (P11473 whole entry, looked up, the tested form may be a part): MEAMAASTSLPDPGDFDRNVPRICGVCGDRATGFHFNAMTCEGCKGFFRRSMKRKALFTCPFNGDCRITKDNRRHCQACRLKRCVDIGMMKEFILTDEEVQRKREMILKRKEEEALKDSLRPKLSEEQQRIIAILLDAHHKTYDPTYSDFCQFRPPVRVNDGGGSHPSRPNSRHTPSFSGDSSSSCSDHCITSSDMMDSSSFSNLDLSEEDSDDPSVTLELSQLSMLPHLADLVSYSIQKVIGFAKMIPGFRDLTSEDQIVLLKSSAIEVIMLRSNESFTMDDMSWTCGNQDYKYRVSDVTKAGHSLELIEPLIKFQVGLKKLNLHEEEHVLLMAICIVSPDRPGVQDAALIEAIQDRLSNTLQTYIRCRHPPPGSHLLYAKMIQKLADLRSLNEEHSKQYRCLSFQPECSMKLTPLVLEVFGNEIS
compound,measurement,setting,value
CCCCc1ccccc1,outcome,[1],inactive
same,outcome,[2],inactive
same,outcome,[3],inactive
same,outcome,[4],inactive
same,outcome,[5],inactive
same,outcome,[6],inactive
same,outcome,[7],inactive
same,outcome,[8],inactive
same,outcome,[9],inactive
same,outcome,[10],inactive
same,outcome,[11],inactive
same,outcome,[12],inactive
same,outcome,[13],inactive
same,outcome,[14],inactive
same,outcome,[15],inactive
same,outcome,[16],inactive
same,outcome,[17],inactive
ClC(Cl)c1ccccc1,outcome,[1],inactive
same,outcome,[2],inactive
same,outcome,[3],inactive
same,outcome,[4],inactive
same,outcome,[5],inactive
same,outcome,[6],inactive
same,outcome,[7],inactive
same,outcome,[8],inactive
same,outcome,[9],inactive
same,outcome,[10],inactive
same,outcome,[11],inactive
same,outcome,[12],inactive
same,outcome,[13],inactive
same,outcome,[14],inactive
same,outcome,[15],inactive
same,outcome,[16],inactive
same,outcome,[17],inactive
CCCCOCC1CO1 (stereo not given),outcome,[18],inactive
CC(C)(C)c1ccccc1OP(=O)(Oc1ccccc1)Oc1ccccc1,AC50,[1],20 µM (active)
same,AC50,[2],20 µM (active)
same,outcome,[3],inactive
same,AC50,[4],5.01 µM (active)
same,AC50,[5],20 µM (active)
same,AC50,[6],20 µM (active)
same,outcome,[7],inactive
same,AC50,[8],20 µM (active)
same,AC50,[9],34.4 µM (active)
same,outcome,[10],inactive
same,AC50,[11],2.85 µM (active)
same,AC50,[12],20 µM (active)
same,outcome,[13],inactive
same,outcome,[14],inactive
same,outcome,[15],inactive
same,outcome,[16],inactive
same,outcome,[17],inactive
CC(O)C#N (stereo not given),outcome,[18],inactive
O=P1(N(CCCl)CCCl)NCCCO1 (stereo not given),outcome,[1],inactive
same,outcome,[2],inactive
same,outcome,[3],inactive
same,outcome,[4],inactive
same,outcome,[5],inactive
same,outcome,[6],inactive
same,outcome,[7],inactive
same,outcome,[8],inactive
same,outcome,[9],inactive
same,outcome,[10],inactive
same,outcome,[11],inactive
same,outcome,[12],inactive
same,outcome,[13],inactive
same,outcome,[14],inactive
same,outcome,[15],inactive
same,outcome,[16],inactive
same,outcome,[17],inactive
Nc1cc2c3c(c1)C(c1ccccc1)=N[C@@H](NC(=O)c1cccnc1)C(=O)N3CC2,outcome,[1],inactive
same,outcome,[2],inactive
same,outcome,[3],inactive
same,outcome,[4],inactive
same,outcome,[5],inactive
same,outcome,[6],inactive
same,outcome,[7],inactive
same,outcome,[8],inactive
same,outcome,[9],inactive
same,outcome,[10],inactive
same,outcome,[11],inactive
same,outcome,[12],inactive
same,outcome,[13],inactive
same,outcome,[14],inactive
same,outcome,[15],inactive
same,outcome,[16],inactive
same,outcome,[17],inactive
CCCCN(CC)C(=O)SCCC,outcome,[18],inactive
CCN(CC)C1CCCCC1,outcome,[18],inactive
O=C(O)C(F)(F)OC(F)(F)C(F)(F)OC(F)(F)F,outcome,[1],inactive
same,outcome,[2],inactive
same,outcome,[3],inactive
same,outcome,[4],inactive
same,outcome,[6],inactive
same,outcome,[7],inactive
same,outcome,[8],inactive
same,outcome,[9],inactive
same,outcome,[10],inactive
same,outcome,[11],inactive
same,outcome,[12],inactive
same,outcome,[13],inactive
same,outcome,[14],inactive
same,outcome,[16],inactive
same,AC50,[17],1.42 µM (active)
same,outcome,[17],inactive
